The text below walks through data of PubChem BioAssay (NCATS).

The subject of one test is KB-3-1. As to the kind of experiment: Cytotoxic Profiling of Annotated Libraries Using Quantitative High-Throughput Screening (AID 1296008). Particulars: Five cell lines viability, CellTiter-Glo ATP luminescence, 48-72 h; max response: stronger effect = lower value. The gist of the method:
(§1)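 Cells exposed to compounds for 48 or 72 hr at 37 degrees Celsius. Viability read as ATP-coupled luminescence with CellTiter-Glo after 10 min at room temperature.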
Background: In ATP-based viability assays light output follows the ATP content of the culture.

The test system of test [1] is NIH3T3. The test is described as above. Particulars: Five cell lines viability, CellTiter-Glo ATP luminescence, 48-72 h; max response: stronger effect = lower value. Summed up:
as §1

Another test deals with HACAT. As to the kind of experiment: qHTS assay to identify novel small-molecules to repurpose for Merkel cell carcinoma treatment (AID 1296009). Note: potency is the fitted concentration of half-maximal effect. As to conditions: MCC and control cell lines, CellTiter-Glo viability, 72 h; at 44.8 µM (top of the series) unless noted. The gist of the method:
(§2)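 Cells were treated for 72 hr at 37 degree celsius with compounds in 8- or 11-point dose response. Viability was read by CellTiter-Glo luminescence, normalized to no-cell (cytotoxicity) and DMSO controls.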
(qHTS replaces the single test concentration by a dilution series.)

In a further test the test system is MCC-13. The test is described as above. Particulars: MCC and control cell lines, CellTiter-Glo viability, 72 h; series mostly up to 46 µM. Summed up:
as §2

A further test has as its system MCC-26. The description is as above. As to conditions: MCC and control cell lines, CellTiter-Glo viability, 72 h; series mostly up to 46 µM. Summed up: as §2
In another test the test system is MKL-1. The test is described as above. Particulars: MCC and control cell lines, CellTiter-Glo viability, 72 h; series mostly up to 46 µM. Summed up: as §2
In another test the test system is MKL-2. The description is as above. Particulars: MCC and control cell lines, CellTiter-Glo viability, 72 h; series mostly up to 46 µM. The gist of the method:
as §2

The next test deals with UISO. Described as above. As to conditions: MCC and control cell lines, CellTiter-Glo viability, 72 h; series mostly up to 46 µM. Summed up:
as §2

In test [2] the test system is NIH3T3. Described as above. Particulars: MCC and control cell lines, CellTiter-Glo viability, 72 h; at 44.8 µM (top of the series) unless noted. The gist of the method: as §2
A further test relates to HEK293T. The test is described as above. As to conditions: MCC and control cell lines, CellTiter-Glo viability, 72 h; at 44.8 µM (top of the series) unless noted. The gist of the method: as §2

Values joined by “and” are separate entries in the source; they are usually repeats but may differ in a detail not shown here. Equal values may be shown once. Inconclusive results are not listed. Some structures have more than one record in an assay (separate samples or runs), and their calls can disagree. Active and inactive are the calls of the source. Calls come from the whole dose curve; as a rule, active = well fitted inhibition curve with a large enough effect; inconclusive = small, poorly fitted or top-dose-only effect; inactive = flat fitted curve, though single readings scatter.
% is set by controls: 0 for no effect and ±100 for the full control effect.
Note: nearly all actives have a fitted effect of over 60% in size.

For `Cc1nccn1CC1CCc2c(c3ccccc3n2C)C1=O` (stereo not drawn), the max response is -3.61% (inactive) and -19.2% (inactive) in the test on KB-3-1; -4.36% (inactive) and -4.32% (inactive) and -0.458% (inactive) in the test with NIH3T3 [1]. Besides, the compound was classed as inactive with KB-3-1 and in the test on HACAT. For the same compound, the Potency result with MCC-13, in the test with MCC-26, in the test on MKL-1, in the test on MKL-2 and with UISO was “inactive” in each case.
Consider `CC(C)c1nc(CN(C)C(=O)N[C@H](C(=O)N[C@@H](Cc2ccccc2)C[C@H](O)[C@H](Cc2ccccc2)NC(=O)OCc2cncs2)C(C)C)cs1`, for which the max response in the test with KB-3-1 was -5.85% (inactive) and -8.86% (inactive) and 1.74% (inactive); with NIH3T3 [1] it was -19.1% (inactive) and 3.76% (inactive). Besides, the result in the test with NIH3T3 [1], with HACAT and with NIH3T3 [2] was inactive. The Potency entry with MCC-13, in the test on MCC-26, in the test with MKL-1, in the test with MKL-2 and in the test on UISO was “inactive” each time.
As to `COc1cc(C(C)=O)ccc1OCCCN1CCC(c2noc3cc(F)ccc23)CC1`, the call in the test on KB-3-1, in the test with NIH3T3 [1], in the test on HACAT and with NIH3T3 [2] was inactive. For the same compound, in the test on NIH3T3 [1], the max response was -2.71% (inactive). In addition, the Potency result in the test with MCC-13, with MCC-26, with MKL-1 and with UISO was “inactive” throughout.
Regarding `CN1CCC(=C2c3ccccc3CCc3sccc32)CC1`, the max response was -12.2% (inactive) and -19.3% (inactive) with KB-3-1; 2.3% (inactive) with NIH3T3 [1]. Moreover, the compound was called inactive with NIH3T3 [1], with HACAT and in the test with NIH3T3 [2]. The Potency result in the test on MCC-13, in the test with MCC-26, with MKL-1 and in the test on UISO was “inactive” in each case.
For the compound `CN(c1nccc(=O)[nH]1)C1CCN(c2nc3ccccc3n2Cc2ccc(F)cc2)CC1`, the max response is 1.53% (inactive) in the test on KB-3-1; 0.52% (inactive) and 4.28% (inactive) with NIH3T3 [1]. Also, the outcome in the test with KB-3-1, in the test with NIH3T3 [1], in the test on HACAT and in the test with NIH3T3 [2] was inactive. Besides, the Potency entry in the test with MCC-13, with MCC-26, in the test with MKL-1, in the test with MKL-2 and with UISO was “inactive” throughout.
As to `CC1=C(C)C(=O)C(C(CCCCCC(=O)O)c2ccccc2)=C(C)C1=O` (stereo not drawn), the max response is 6.39% (inactive) in the test on KB-3-1 and 2.25% (inactive) with NIH3T3 [1]. For the same compound, the call with NIH3T3 [1], in the test on HACAT, in the test with HEK293T and with NIH3T3 [2] was inactive. The Potency result with MCC-13, with MCC-26, with MKL-1 and in the test with UISO was “inactive” throughout. Moreover, in the test on MKL-2, the Potency is 23.7 µM (active) and inactive.
`Nc1ncn([C@H]2C[C@H](O)[C@@H](CO)O2)c(=O)n1`: the max response was 9.32% (inactive) with KB-3-1 and -24.2% (inactive) with NIH3T3 [1]. Further, the compound was called inactive in the test on KB-3-1 and with HACAT. Further, the Potency result with MCC-13, in the test with MCC-26, in the test on MKL-1, in the test on MKL-2 and with UISO was “inactive” in each case.
For `COc1ccc2cc([C@H](C)C(=O)O)ccc2c1`, the max response in the test on KB-3-1 is 11.2% (inactive) and 5.36% (inactive) and -1.1% (inactive); in the test on NIH3T3 [1] it was 2.8% (inactive) and -7.1% (inactive). Besides, the compound was called inactive in the test with NIH3T3 [1], in the test with HACAT, in the test on HEK293T and with NIH3T3 [2]. The Potency entry in the test on MCC-13, in the test on MCC-26, with MKL-1, in the test on MKL-2 and in the test on UISO was “inactive” in each case.
For the compound `Nc1ccc(S(N)(=O)=O)cc1`, the max response was 4.1% (inactive) and 2.9% (inactive) in the test with KB-3-1; -7.64% (inactive) in the test with NIH3T3 [1]. The call in the test on NIH3T3 [1], in the test with HACAT and in the test with NIH3T3 [2] was inactive. Further, the Potency entry in the test with MCC-13, in the test on MCC-26, with MKL-1, in the test on MKL-2 and with UISO was “inactive” in each case.
Take `Cc1cc2cc3c(C)cc(=O)oc3c(C)c2o1`: the max response in the test on KB-3-1 is -3.63% (inactive); with NIH3T3 [1], -1.93% (inactive). For the same compound, the outcome with KB-3-1, in the test with NIH3T3 [1], in the test on HACAT, in the test with HEK293T and in the test with NIH3T3 [2] was inactive. The Potency result with MCC-13, in the test on MCC-26, in the test on MKL-1, with MKL-2 and with UISO was “inactive” in each case.
With `Clc1ccc(C(Cn2ccnc2)OCc2ccc(Sc3ccccc3)cc2)c(Cl)c1` (stereo not drawn), the max response is -18.4% (inactive) in the test on KB-3-1 and -3.29% (inactive) in the test on NIH3T3 [1]. Moreover, the result with NIH3T3 [1], in the test with HACAT, with HEK293T and in the test on NIH3T3 [2] was inactive. Besides, the Potency entry in the test with MCC-13, with MCC-26, in the test with MKL-1, with MKL-2 and in the test with UISO was “inactive” throughout.
`Cc1ncc([N+](=O)[O-])n1CC(C)O` (stereo not drawn): the max response in the test with KB-3-1 was 2.22% (inactive) and 6.66% (inactive); in the test with NIH3T3 [1] it was 2.47% (inactive). The compound was called inactive in the test with NIH3T3 [1], with HACAT, with HEK293T and with NIH3T3 [2]. Further, the Potency entry in the test on MCC-13, with MCC-26, with MKL-1, in the test on MKL-2 and with UISO was “inactive” in each case.
With `CCN(CCO)CCCC(C)Nc1ccnc2cc(Cl)ccc12` (stereo not drawn), the max response in the test with KB-3-1 was -5.86% (inactive) and 9.19% (inactive) and -2.52% (inactive); in the test on NIH3T3 [1] it was -2.56% (inactive). In the test with NIH3T3 [1], the outcome was inactive. Moreover, the outcome in the test on HACAT, in the test with HEK293T and in the test with NIH3T3 [2] was “inactive [at 4.96 µM]” each time. Moreover, the Potency result with MCC-13, in the test on MCC-26, with MKL-2 and in the test on UISO was “inactive” each time. Further, in the test on MKL-1, the Potency is 3.72 µM (active). Further, the activity change, negative = cytotoxicity in the test with MKL-1 was 15.4% [at 4.84 µM] (inactive).
With `CC(C)c1ccc2oc3nc(N)c(C(=O)O)cc3c(=O)c2c1`, the max response in the test on KB-3-1 was -4.86% (inactive); in the test on NIH3T3 [1], -24.8% (inactive) and -20.9% (inactive). In addition, the result in the test with KB-3-1 and in the test with HACAT was inactive. Moreover, the Potency result with MCC-13, in the test on MCC-26, with MKL-1, with MKL-2 and in the test on UISO was “inactive” each time.
With `Clc1ccc(C(Cn2ccnc2)OCc2c(Cl)cccc2Cl)c(Cl)c1` (stereo not drawn), the max response with KB-3-1 was -15.6% (inactive) and -6.5% (inactive) and -4.2% (inactive); in the test on NIH3T3 [1], -3.81% (inactive) and -0.381% (inactive). The outcome with NIH3T3 [1], in the test with HACAT and in the test on NIH3T3 [2] was inactive. The Potency entry in the test with MCC-13, with MCC-26, in the test with MKL-1 and with MKL-2 was “inactive” throughout.
